# A selection: hits, their analogues and other compounds. The true share with any hit is near 12%.
# BAZ2B inh: blocks human BAZ2B; Q9UIF8; AlphaScreen BAZ2B-H3K14Ac peptide displacement; Potency, µM (series often up to 114 µM), without a hit: at the highest dose activity change, negative = inhibition, hits mostly inhibitors; actives 4.4% (n = 360,000); AID 504333; also: % is scaled to controls: 0 for no effect and ±100 for the full control effect; nearly all actives have a fitted effect of over 60% in size
# Target sequence (Q9UIF8 whole entry, looked up): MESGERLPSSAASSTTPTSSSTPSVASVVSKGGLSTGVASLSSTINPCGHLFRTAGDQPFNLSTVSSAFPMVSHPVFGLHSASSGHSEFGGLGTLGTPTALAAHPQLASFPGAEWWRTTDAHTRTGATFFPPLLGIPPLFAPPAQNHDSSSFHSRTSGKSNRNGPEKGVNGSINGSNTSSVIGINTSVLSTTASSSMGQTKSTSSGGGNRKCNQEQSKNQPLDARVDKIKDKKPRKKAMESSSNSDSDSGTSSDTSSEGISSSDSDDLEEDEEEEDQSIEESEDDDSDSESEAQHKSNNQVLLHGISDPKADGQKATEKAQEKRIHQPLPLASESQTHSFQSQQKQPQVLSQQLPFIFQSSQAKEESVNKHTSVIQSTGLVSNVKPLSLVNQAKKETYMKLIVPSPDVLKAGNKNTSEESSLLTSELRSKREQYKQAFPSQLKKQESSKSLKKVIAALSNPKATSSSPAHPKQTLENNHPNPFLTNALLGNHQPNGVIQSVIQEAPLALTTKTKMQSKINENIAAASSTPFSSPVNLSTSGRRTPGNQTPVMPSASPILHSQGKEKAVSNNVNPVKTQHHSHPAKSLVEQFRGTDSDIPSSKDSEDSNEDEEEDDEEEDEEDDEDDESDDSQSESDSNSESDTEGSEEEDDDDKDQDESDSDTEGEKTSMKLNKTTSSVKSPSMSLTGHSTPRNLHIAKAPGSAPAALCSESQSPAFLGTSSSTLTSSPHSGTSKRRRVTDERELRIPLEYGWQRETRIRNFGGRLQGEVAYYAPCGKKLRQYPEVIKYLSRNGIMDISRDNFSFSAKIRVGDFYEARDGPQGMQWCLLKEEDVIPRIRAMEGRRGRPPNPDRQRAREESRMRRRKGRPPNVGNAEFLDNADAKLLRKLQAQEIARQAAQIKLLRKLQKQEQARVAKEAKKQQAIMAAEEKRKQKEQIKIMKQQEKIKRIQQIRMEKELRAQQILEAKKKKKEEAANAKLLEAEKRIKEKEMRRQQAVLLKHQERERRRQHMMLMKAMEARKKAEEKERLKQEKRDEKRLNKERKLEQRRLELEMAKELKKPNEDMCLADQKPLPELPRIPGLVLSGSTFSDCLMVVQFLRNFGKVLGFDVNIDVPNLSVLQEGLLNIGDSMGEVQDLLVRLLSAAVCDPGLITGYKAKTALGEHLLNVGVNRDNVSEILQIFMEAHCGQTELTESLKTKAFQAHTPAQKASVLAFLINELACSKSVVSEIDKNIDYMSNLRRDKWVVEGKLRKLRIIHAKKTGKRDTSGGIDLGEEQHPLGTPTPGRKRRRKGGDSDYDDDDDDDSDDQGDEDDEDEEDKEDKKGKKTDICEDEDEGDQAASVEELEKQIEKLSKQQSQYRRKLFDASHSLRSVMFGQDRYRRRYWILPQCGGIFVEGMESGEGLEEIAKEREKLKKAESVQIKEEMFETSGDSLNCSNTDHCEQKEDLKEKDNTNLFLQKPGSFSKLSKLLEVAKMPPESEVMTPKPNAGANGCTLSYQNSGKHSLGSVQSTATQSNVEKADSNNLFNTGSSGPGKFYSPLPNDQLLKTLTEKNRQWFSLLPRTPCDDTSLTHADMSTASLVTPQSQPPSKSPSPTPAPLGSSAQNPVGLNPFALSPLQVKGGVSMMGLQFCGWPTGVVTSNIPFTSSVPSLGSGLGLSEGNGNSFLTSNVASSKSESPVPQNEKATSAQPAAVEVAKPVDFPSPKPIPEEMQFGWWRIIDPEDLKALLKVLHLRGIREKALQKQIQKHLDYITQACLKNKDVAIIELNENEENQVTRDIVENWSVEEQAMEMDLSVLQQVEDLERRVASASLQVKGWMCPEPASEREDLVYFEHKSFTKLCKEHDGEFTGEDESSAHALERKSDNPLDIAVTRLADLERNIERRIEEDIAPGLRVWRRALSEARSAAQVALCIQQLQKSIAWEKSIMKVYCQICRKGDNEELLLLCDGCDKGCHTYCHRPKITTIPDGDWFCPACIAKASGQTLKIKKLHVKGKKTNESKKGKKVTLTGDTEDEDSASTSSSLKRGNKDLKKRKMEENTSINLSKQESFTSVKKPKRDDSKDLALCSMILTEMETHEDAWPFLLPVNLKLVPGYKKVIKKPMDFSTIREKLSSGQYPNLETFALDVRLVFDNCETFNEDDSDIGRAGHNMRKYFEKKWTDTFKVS
#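 AlphaScreen displacement of biotin-H3(5-23)K14Ac peptide (50 nM final) from BAZ2B (50 nM final) in PBS pH 7.4, 0.01% Tween-20; complex preformed 30 min RT, then compounds (top 110 uM) 30 min RT, beads 20 min dark.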
# HP1b binding inh: HP1-beta chromodomain-methylated histone interaction inhibition | P83916 | AlphaScreen HP1-beta / biotin-H3K9me3 peptide binding | Potency, µM (highest dose often 114 µM), without a hit: top-dose activity change, negative = inhibition, most hits filed as inhibitors | actives 0.56% (n = 390,000); also: nearly all actives have a fitted effect of over 70% in size
#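 HP1-beta protein (50 nM final) preincubated 30 min at room temperature with biotinylated H3(1-18)K9me3 peptide (50 nM) in PBS pH 7.4, 0.01% Tween-20, then compound added for 30 min. AlphaScreen streptavidin donor/nickel chelate acceptor beads (10 ug/mL final), 30 min dark, luminescence read.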
# G9a inh: G9a (human) methyltransferase inhibition. Q96KQ7. G9a H3K9 monomethylation, AlphaScreen, 2 h. Potency, µM (series often up to 102 µM), without a hit: at the top dose activity, negative = inhibition, actives largely listed as inhibitors. actives 8.8% (n = 350,000). AID 504332; also: % is scaled to controls: 0 for no effect and ±100 for the full control effect; nearly all actives have a fitted effect of over 75% in size
#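 G9a (20 nM) preincubated 15 min RT with compounds, then 500 nM biotinylated H3K9 peptide and 20 uM SAM added; 2 h RT reaction. Monomethyl-H3K9 product detected by AlphaScreen with anti-H3K9me1 antibody, streptavidin donor and anti-rabbit IgG acceptor beads.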
# Sfp inh: blocks B. subtilis Sfp PPTase activity | Q9F4F7 | Biochemical Sfp PPTase activity, qHTS | Potency, µM, for inactives: largest response in the series, negative = inhibition, hits mostly inhibitors | actives 3.5% (n = 310,000) | AID 1490;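 also: the enzyme is Sfp with the accession as filed and its product quenches rhodamine fluorescence; 0% = enzyme reaction without inhibitor and -100% = no enzyme wells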
#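 After 15 min at room temperature with compound, 15 nM Sfp received 5 uM rhodamine-CoA plus 12.5 uM BHQ-2-ybbR (50 mM Hepes pH 7.6, 10 mM MgCl2). Rate came from the fluorescence difference over 30 min, ex 525/em 598 nm.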
# JMJD2A Tudor: JMJD2A Tudor domain (human) inhibition; AID 504339; Potency, µM (titrated, usually from 114 µM), for the others: at the highest dose activity change, negative = inhibition, usual class: inhibitors; AlphaScreen JMJD2A-Tudor / H3K4me3 peptide binding; O75164; actives 4.4% (n = 390,000); also: % is scaled to controls: 0 for no effect and ±100 for the full control effect; nearly all actives have a fitted effect of over 50% in size
# L3MBTL1 block: inhibitors of human L3MBTL1; Q9Y468; AlphaScreen L3MBTL1–H3K9me1 peptide binding; Potency, µM (series often up to 57.1 µM), for the others: top-dose activity, negative = inhibition, most hits filed as inhibitors; actives 0.66% (n = 230,000); AID 485360; also: % is scaled to controls: 0 for no effect and ±100 for the full control effect; nearly all actives have a fitted effect of over 60% in size
#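 L3MBTL1 50 nM + b-AHA-H3(1-15)K9me1 75 nM, 30 min RT; compound added, 30 min RT; streptavidin donor/Ni-chelate acceptor beads 10 ug/mL each final, 30 min RT dark; AlphaScreen read.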
# * hit, by the source's call; ? = inconclusive; / = not tested or not shown; [ ] = remark or other dose. Calls follow the shape of the dose curve; as a rule, active = well fitted curve in the direction sought with a large enough effect; inconclusive = small, poorly fitted or top-dose-only effect, or another doubt; inactive = no such curve, though single readings can be large; an effect the other way counts as inactive or inconclusive. Potency is read from the fitted curve at half-maximal effect.
SMILES,BAZ2B inh,HP1b binding inh,G9a inh,Sfp inh,JMJD2A Tudor,L3MBTL1 block
Nc1nc(-c2ccc3c(c2)OCCO3)c(CC(=O)O)s1,-31%,19%,/,-20%,-19%,4%
CCCCC/C=C\C/C=C\C/C=C\CCCCCCC(=O)O[C@H](COCCCCCCCCCCCCCCCC)COP(=O)([O-])OCC[N+](C)(C)C,/,/,/,-5%,/,/
CCOC(=O)c1c(-c2ccc(C)cc2)csc1NC(=O)c1cc2ccccc2oc1=O,40µM*,15%,3%[0.501 µM],?,-5%,-5%
O=[N+]([O-])c1cc(S(=O)(=O)O)cc([N+](=O)[O-])c1NN(c1ccccc1)c1ccccc1,-37%,7%,50µM*,-24%,?,/
COc1ccc(-c2cnnn2-c2ccc(NC(=O)/C=C/c3ccc(OC)c(OC)c3)cc2)cc1,-3%,?,50µM*,-8%,-19%,-14%
O=C(CSc1nc2c(cnn2-c2ccccc2)c(=O)[nH]1)N1N=C(c2cccs2)CC1c1ccc(F)cc1 (stereo not given),-26%,7%,28µM*,5%,-11%,6%
CCc1nnc(NC(=O)c2sc3nc4cc(C)ccc4cc3c2N)s1,?,55%,?,-11%,?,6%
COc1cc(CN2CC(=O)N(c3ccc(C)c(C)c3)C2=S)cc(OC)c1OC,-4%,8%,-26%,-2%,-23%,3%
O=C(O)c1ccc(-c2nc(-c3ccc(Cl)c(Cl)c3)cs2)cc1,-12%,40%,-34%,-16%,-11%,/
COc1ccc(N2C(=O)/C(=C3/C=CC=CN3C)SC2=S)cc1,-37%,-24%,45µM*,50µM*,-30%,-11%
COc1ccc(CNC(=O)c2ccc3c(c2)N(Cc2cccc(Cl)c2)C(=O)c2ccccc2S3)c(OC)c1,0%,27%,-29%[59 µM],/,-5%,/
COc1cccc(/C=N/Nc2ncnc(Cl)c2N)c1O,7.9µM*,32%,54%[59 µM],9%,-27%,20µM*
COc1cccc(N2CCN(C3=NS(=O)(=O)C(c4ccc(C)cc4)=C3C)CC2)c1,-1%,0%,-24%[59 µM],/,-14%,/
Clc1cccc(-c2ccc3ncnc(NCc4ccc5c(c4)OCO5)c3c2)c1,-33%,/,1%[12.7 µM],/,/,-9%
COc1ccc(NC2CCCN(C(=O)C3=NN(C)C(=O)CC3)C2)cc1OC (stereo not given),-16%,21%,-2%[59 µM],14%,-8%,/
COCCN1Cc2cccc(C(=O)Nc3ccc(C)cc3C)c2C1=O,/,37%,9%[59 µM],/,-3%,/
COc1ccc(-n2c(C)cc(-c3cn4cccc(C)c4n3)c2C)cc1,40µM*,-11%,?,7%,?,-15%
CCN(CC(=O)Nc1cccc(S(=O)(=O)N(C)c2ccccc2)c1)Cc1cccs1,-32%,21%,10%[59 µM],/,-6%,-4%
COc1cc(C)ccc1OCCOCCN(C)Cc1ccccc1,?,?,?,-17%,3.2µM*,2%
COc1ccc(C2/C(=C(/O)c3cnn(-c4ccccc4)c3C)C(=O)C(=O)N2CCN(C)C)cc1OC (stereo not given),/,25%,/,/,18µM*,/
NC(=O)c1sc2nc(-c3cccnc3)ccc2c1N,-28%,35%,10µM*,?,-17%,/
Cc1nnc(SCC2=C(C(=O)O)N3C(=O)C(NC(=O)Cn4nc(C(F)F)c(Cl)c4C)C3SC2)s1 (stereo not given),?,-1%,?,-12%,?,/
COc1ccc(NS(=O)(=O)c2ccc(N3CCOCC3)c(NC(=O)c3ccccc3Cl)c2)cc1,-5%,-1%,13%[59 µM],-12%,-28%,-9%
CN(CCc1ccccn1)S(=O)(=O)c1ccc(F)cc1,45µM*,28µM*,7.1µM*,-26%,5.6µM*,-1%
CN(C)CCCCOc1ccc(F)cc1,79µM*,?,8.9µM*,-2%,0.89µM*,/
SMILES,BAZ2B inh,HP1b binding inh,G9a inh,Sfp inh,JMJD2A Tudor,L3MBTL1 block
Cc1ccc(NC(=O)C2C3C=CC4(O3)C2C(=O)N(CCCN2CCCCC2)C4C(=O)NC2CCCCC2)cc1C (stereo not given),-1%,12%,-12%,3%,-11%,/
CCC1=NN2C(=N)/C(=C\c3ccc(OCCOc4ccccc4OC)cc3)C(=O)N=C2S1,-33%,16%,-10%,-6%,-7%,1%
CCOc1ccc2nc(SCC(=O)NCC3CCCO3)c(C#N)cc2c1 (stereo not given),-11%,-15%,-2%,4%,-15%,/
Cc1nc2ccc(NC(=O)COc3ccccc3[N+](=O)[O-])cc2s1,-2%,36%,7%,5%,-6%,10%
CCc1ccc(C(=O)c2cn(CC(=O)Nc3ccc4c(c3)OCO4)c3ccc(Cl)cc3c2=O)cc1,-27%,15%,-3%[59 µM],/,-13%,/
Cc1coc2c(C)c3oc(=O)c(CCC(=O)NCCCn4ccnc4)c(C)c3cc12,-37%,10%,9%[12.7 µM],15%,-24%,/
COC(=O)C1(C(C)=O)CC2=CC[C@@H]3C(=O)N(c4ccccc4)C(=O)[C@@H]3[C@@H]2Cc2ccccc2[C@@H]1C[N+](=O)[O-] (stereo not given in full),/,/,/,14%,/,/
CCn1c(Cc2c(C)[nH]c3ccccc23)n[nH]c1=S,-35%,15%,1.8µM*,0%,4µM*,-8%[11.4 µM]
COc1ccc(C(=O)CCN2CCN(c3ccc(OC)cc3)CC2)cc1,?,9%,40µM*,-3%,-31%,/
COC(=O)C1(C)NC(c2ccc(O)cc2)C2C(=O)N(c3ccc(C)cc3)C(=O)C21 (stereo not given),-34%,29%,10%,12%,-10%,5%
COc1ccc(CN2CCCC(N3CCN(c4ccc(OC)cc4)CC3)C2)cc1 (stereo not given),?,-9%,1%,2%,-25%,-28%
Cc1ccc(N2C(=O)c3ccccc3C2C(=O)c2ccc(C)c(C)c2O)cc1 (stereo not given),-13%,?,/,?,50µM*,-6%
CCOc1ccc(-c2cc3c(=O)n(CC(=O)Nc4c(C)cccc4C)ccn3n2)cc1,-19%,40%,6%[59 µM],/,-4%,/
Cc1ccc(C)c(OCC(=O)Nc2ccccc2C(=O)N2CCOCC2)c1,-14%,31%[57 µM],89µM*,7%,-4%,/
N#CCCN(NC1=NS(=O)(=O)c2ccccc21)C(=O)c1ccccc1Br,-1%,59%,-3%[2.33 µM],7%,35µM*,/
COC(=O)c1ccccc1S(=O)(=O)N1CCC(C(=O)N2CCC2)CC1,-5%,41%,5%[2.33 µM],/,-8%,-6%
C/C(=N\NC(=O)c1ccc(O)cc1)c1cccc(NC(=O)c2ccccc2C)c1,-15%,25%,24%,15%,-17%,/
Cc1ccc(S(=O)(=O)c2nc(-c3ccccc3F)oc2N2CC(C)OC(C)C2)cc1 (stereo not given),?,11%,40µM*,?,-31%,/
CNC(=O)N/N=C(\N)c1ccccn1,?,40%,10µM*,-25%,?,7%
CC(C)N1CCc2c(sc(NC(=O)c3nc4ccccc4s3)c2C(N)=O)C1,-36%,-1%,45µM*,-26%,?,-5%
CC(/C=C1\SC(=S)N(CCC(=O)Nc2ccccc2O)C1=O)=C\c1ccccc1,1%,16%,67%,10%,-26%,/
C1CCCCCC(NCCN2CCNCC2)CCCCC1,0%,18%,-13%[59 µM],28%,-9%,15%
O=C(NCC(c1cccnc1)N1CCN(Cc2ccccc2)CC1)C(=O)Nc1ccc(Cl)cc1 (stereo not given),-21%,12%,-3%[59 µM],/,-17%,/
Nc1nc2nc(SCC(=O)N3CCCc4ccccc43)[nH]c2c(=O)[nH]1,-7%,/,79µM*,-9%,/,2%

# Screens from PubChem BioAssay.
